Data on 41 compounds can be found in PubChem BioAssay (EPA / NIEHS).

Assay [1] has as its target Cellular tumor antigen p53 (Homo sapiens) (UniProt P04637). In words: TOX21_p53_BLA_p2_ratio: Tox21 HCT-116 p53 Agonism Beta-lactamase Assay, Ratio, Phase 2 (AID 2283592). The procedure, abridged:
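HCT116 p53-bla; 4000 cells/well; 5 h pre-incubation; cpd in DMSO, 217-fold dilution; 16 h 37C/5% CO2; CCF4-AM 2 h RT; Ex 405, Em 460/530 ratio; DMSO = baseline; positive fitting direction.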

For assay [2] the target is unchanged. In words: TOX21_p53_BLA_p3_ratio: Tox21 HCT-116 p53 Agonism Beta-lactamase Assay, Ratio, Phase 3 (AID 2283596). Put shortly: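 HCT116 p53-bla cells (4000/well) given compound in DMSO (217-fold dilution) after 5 h, incubated 16 h at 37C. CCF4-AM substrate 2 h at room temperature; 460/530 nm emission ratio, gain fitted against DMSO.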
Assay [3] in a line: TOX21_p53_BLA_p4_viability: Viability Assessment in the Tox21 HCT-116 p53 Agonism Beta-lactamase Assay, Phase 4 (AID 2283597).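 Also: hits lower the luminescence signal meaning cytotoxicity.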 Put shortly: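 Cells plated, 5 h pre-incubation; DMSO compounds pinned (217-fold dilution); 16 h, 37C/5% CO2; CCF4-AM 2 h RT; CellTiter-Glo 30 min RT; luminescence read.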
In assay [4] the target is Cellular tumor antigen p53 (Homo sapiens) (UniProt P04637). Nature of the assay: TOX21_p53_BLA_p5_ratio: Tox21 HCT-116 p53 Agonism Beta-lactamase Assay, Ratio, Phase 5 (AID 2283599). The procedure, abridged: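 HCT-116 p53-bla cells (4000/well) plated 5 h, dosed with compound (217-fold DMSO dilution) for 16 h at 37 C; CCF4-AM substrate 2 h at room temperature. Activity is the 460/530 nm emission ratio (405 nm excitation), fitted in gain-of-signal direction versus DMSO.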
Cellular tumor antigen p53 (Homo sapiens), sequence (P04637 whole entry, looked up): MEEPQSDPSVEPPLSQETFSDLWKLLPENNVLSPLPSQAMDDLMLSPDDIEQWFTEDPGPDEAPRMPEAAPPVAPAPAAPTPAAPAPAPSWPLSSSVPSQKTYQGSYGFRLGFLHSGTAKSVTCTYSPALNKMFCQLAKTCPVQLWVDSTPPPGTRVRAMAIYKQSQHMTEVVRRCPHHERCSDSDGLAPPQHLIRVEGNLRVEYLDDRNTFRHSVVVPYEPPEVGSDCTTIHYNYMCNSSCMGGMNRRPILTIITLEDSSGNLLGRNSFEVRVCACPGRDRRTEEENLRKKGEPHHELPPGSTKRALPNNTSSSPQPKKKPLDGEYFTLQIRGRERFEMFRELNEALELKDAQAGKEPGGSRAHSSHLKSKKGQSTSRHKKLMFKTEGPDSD

Assay [5] can be described thus: TOX21_p53_BLA_p5_viability: Viability Assessment in the Tox21 HCT-116 p53 Agonism Beta-lactamase Assay, Phase 5 (AID 2283600). Put shortly: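 4000 cells/well; 5 h pre-incubation; DMSO compounds pin-transferred, 217-fold dilution; 16 h, 37C/5% CO2; CCF4-AM 2 h RT; CellTiter-Glo 30 min RT; luminescence.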
In assay [6] the target is Cellular tumor antigen p53 (Homo sapiens) (UniProt P04637). In words: TOX21_p53_BLA_p4_ratio: Tox21 HCT-116 p53 Agonism Beta-lactamase Assay, Ratio, Phase 4 (AID 2283601). The procedure, abridged:
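HCT-116 p53 beta-lactamase reporter cells (4000/well) preincubated 5 h, then compound (217-fold dilution of DMSO stock) for 16 h at 37C. CCF4-AM substrate added 2 h at room temperature; 460/530 nm emission ratio fitted upward versus DMSO.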

Assay [7] in a line: TOX21_p53_BLA_p3_viability: Viability Assessment in the Tox21 HCT-116 p53 Agonism Beta-lactamase Assay, Phase 3 (AID 2283593).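 Also: cells exposed to compound for 16 h before reading.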 The procedure, abridged: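 HCT116 cells, 4000/well, dosed 5 h after plating by pin transfer (217-fold dilution from DMSO stock) and incubated 16 h at 37C, 5% CO2. Viability read as ATP luminescence with CellTiter-Glo after 30 min at room temperature.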

Records with an inconclusive call do not appear. Calls of active or inactive are those of the source. The calls were made as follows: active = hit-call score of the fitted dose curve at least 0.9, where 1 is the maximum; inconclusive = response in the unintended direction; inactive = score below 0.9.

As usually defined, the AC50 is the midpoint of the concentration-response curve, whichever way the signal moves.

As to `CN1CCCN(C(c2ccccc2)c2ccc(Cl)cc2)CC1` (stereo not given), the outcome in assay [1], in assay [2], in assay [4], in assay [5] and in assay [6] was inactive. Besides, in assay [3], the concentration at half-maximal activity (AC50) was 34.8 µM (active).

Consider `Nc1nc2c(ncn2COC(CO)CO)c(=O)[nH]1`, for which the result in assay [1], in assay [2], in assay [3], in assay [4], in assay [5] and in assay [6] was inactive.

Take `N[C@@H](CCC(=O)Nc1ccc([N+](=O)[O-])cc1)C(=O)O`: the result in assay [1], in assay [2], in assay [3] and in assay [4] was inactive.

In the case of `O=c1c(O)c(O)c1=O`, the result in assay [1], in assay [2], in assay [3], in assay [4], in assay [5] and in assay [6] was inactive.

For `CCC(C)(C)CC`, the result in assay [1], in assay [2], in assay [3] and in assay [4] was inactive.

With `NCCCC(=O)O`, the outcome in assay [1], in assay [2] and in assay [3] was inactive.

In the case of `Cc1c(N=C=O)cccc1N=C=O`, the outcome in assay [1], in assay [2] and in assay [3] was inactive.

In the case of `CCC(=O)Nc1ccc(O)cc1`, the result in assay [1], in assay [7] and in assay [6] was inactive.

Regarding `CN1CCN(C2=Nc3ccccc3Sc3ccc(Cl)cc32)CC1`, the result in assay [1] and in assay [2] was inactive.

Regarding `CCOCCC(=O)OCC`, the result in assay [1], in assay [7] and in assay [6] was inactive.

As to `Cc1ccc(O)c(N)c1`, the result in assay [1], in assay [2], in assay [3], in assay [4], in assay [5] and in assay [6] was inactive.

On to `Cc1ccnc2ccccc12`, for which the outcome in assay [1] and in assay [2] was inactive.

As for `CC(=O)Oc1cc(C(F)(F)F)ccc1C(=O)O`, the result in assay [1], in assay [2], in assay [3], in assay [4], in assay [5] and in assay [6] was inactive.

On to `CC(C)(C)C(=O)NCCCC(=O)O`, for which the result in assay [1], in assay [2], in assay [3], in assay [4] and in assay [5] was inactive.

Consider `CCC(CO)(CO)CO`, for which the result in assay [1], in assay [2], in assay [3], in assay [4] and in assay [5] was inactive.

For `O=C(C(=O)c1ccco1)c1ccco1`, the outcome in assay [1], in assay [2], in assay [3], in assay [4] and in assay [5] was inactive.

Take `Nc1ccc(N=Nc2ccc(N)cc2)cc1`: the outcome in assay [1] and in assay [2] was inactive.

With `C1=CCC2CC=CC2C1` (stereo not given), the result in assay [1], in assay [2], in assay [3], in assay [4] and in assay [5] was inactive.

For `C[C@]12CC[C@@H]3c4ccc(O)cc4CC[C@H]3[C@@H]1CC[C@@H]2OP(=O)(O)O`, the result in assay [1], in assay [2] and in assay [3] was inactive.

With `CCC(C)(CN(C)C)OC(=O)c1ccccc1` (stereo not given), the result in assay [1], in assay [2], in assay [3] and in assay [4] was inactive.

Consider `C1CSCCS1`, for which the result in assay [1], in assay [2], in assay [3], in assay [4] and in assay [5] was inactive.

Turning to `CCN(CC)CCC(=O)N1c2ccccc2Sc2ccc(C(F)(F)F)cc21`, the result in assay [1], in assay [2], in assay [3] and in assay [4] was inactive.

As for `CCN(CC)CCNC(=O)COc1ccc(OC)cc1`, the outcome in assay [1], in assay [2], in assay [3], in assay [4] and in assay [5] was inactive.

Consider `CC(Cc1cccc(C(F)(F)F)c1)NCCOC(=O)c1ccccc1` (stereo not given), for which the result in assay [1], in assay [2], in assay [3], in assay [4], in assay [5] and in assay [6] was inactive.

Regarding `C[Se]CCC(N)C(=O)O` (stereo not given), the outcome in assay [1], in assay [2] and in assay [3] was inactive.

Take `O=S1OCCO1`: the result in assay [1] and in assay [2] was inactive.

Take `NC(=O)Nc1nc2ccccc2[nH]1`: the result in assay [1], in assay [2], in assay [3], in assay [4], in assay [5] and in assay [6] was inactive.

For `Cc1ncsc1CCO`, the result in assay [1], in assay [2], in assay [3], in assay [4] and in assay [5] was inactive.

As to `CNC(=O)c1ccccc1`, the result in assay [1], in assay [7] and in assay [6] was inactive.

Take `CC(=O)N[C@@H](Cc1ccc(O)cc1)C(=O)O`: the outcome in assay [1], in assay [2], in assay [3], in assay [4] and in assay [5] was inactive.

Regarding `Cc1cc(O)ccc1N`, the outcome in assay [1], in assay [2], in assay [3], in assay [4] and in assay [5] was inactive.

Turning to `CC(C)C(=O)O`, the result in assay [1], in assay [2], in assay [3], in assay [4] and in assay [5] was inactive.

For `Oc1ccc(C2CNCCc3c2cc(O)c(O)c3Cl)cc1` (stereo not given), the result in assay [1], in assay [2], in assay [3] and in assay [4] was inactive.

Turning to `O=C1CCCC(=O)C1`, the outcome in assay [1] and in assay [2] was inactive.

For `COc1ccc(C2(C#N)CCC(C(=O)O)CC2)cc1OC1CCCC1` (stereo not given), the result in assay [1], in assay [2], in assay [3], in assay [4] and in assay [5] was inactive.

Regarding `O=C[O][Al]([O]C=O)[O]C=O`, the outcome in assay [1], in assay [2], in assay [3], in assay [4], in assay [5] and in assay [6] was inactive.

For the compound `O=C(CN1CCNCC1)NC1CCCCC1`, the result in assay [1], in assay [2], in assay [3], in assay [4], in assay [5] and in assay [6] was inactive.

For the compound `O=C(c1ccc2c(c1)C(=O)OC2=O)c1ccc2c(c1)C(=O)OC2=O`, the outcome in assay [1], in assay [2], in assay [3], in assay [4] and in assay [6] was inactive.

Consider `COc1ccc2c(c1OC)C(=O)O[C@@H]2[C@H]1c2c(cc3c(c2OC)OCO3)CCN1C`, for which the result in assay [1], in assay [2], in assay [3], in assay [4] and in assay [6] was inactive.

As for `OCc1c2ccccc2cc2ccccc12`, the outcome in assay [1], in assay [2], in assay [3], in assay [4] and in assay [6] was inactive.

Consider `O=C(Nc1cccc(C2=NCCN2)c1)Nc1cccc(C2=NCCN2)c1`, for which the result in assay [1], in assay [2], in assay [3], in assay [4] and in assay [6] was inactive.
